From PubChem BioAssay (NCATS)
Values joined by “and” are separate entries in the source; they are usually repeats but may differ in a detail not shown here. Equal values may be shown once. Records with an inconclusive call do not appear. Where a structure was tested more than once in an assay, its records may differ in their call. Active and inactive are the calls of the source. Unless noted, the call rests on the fitted dose curve; in most records, active means well fitted curve in the direction sought with a large enough effect; inconclusive means small, poorly fitted or top-dose-only effect, or another doubt; inactive means no such curve, though single readings can be large; an effect the other way counts as inactive or inconclusive. Non-standard residues stand in square brackets, D forms with d. Residues, ends and D or L forms follow the SMILES beside them.

Key:
[1] = AP1 Signaling Pathway (AID 357; active means well fitted curve in either direction with a large enough effect, not every such curve was filed as active;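 further: ME-180 reporter cells stimulated with EGF at its EC50 level; on the % scale 0 is the no-effect control and ±100 the full control effect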); conditions: ME-180 AP-1-bla reporter, EGF-induced, beta-lactamase ratio, 5 h
Method in brief: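 Cells are seeded overnight, exposed to compound titrations and an EC50 level of EGF for 5 hours at 37 °C, then loaded with CCF4 dye for 2.5 hours. Beta-lactamase activity under the AP-1 element is read as a blue/green ratio.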

[2] = Stat Signaling Pathway (AID 446; active means well fitted curve in either direction with a large enough effect, not every such curve was filed as active;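 further: ME-180 cervical cancer cells given 40 pM IL-6 alongside compound; SIE-controlled beta-lactamase reporter measured as 460/530 nm FRET emission ratio; on the % scale 0 is the no-effect control and ±100 the full control effect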); conditions: ME-180 SIE beta-lactamase reporter, IL-6 stimulated, 5 h
Method in brief: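 Screening format detects activators and inhibitors alike: ME-180 SIE-bla cells stimulated at 40 pM IL-6 for 5 hrs with compound, then dual-emission beta-lactamase read at 405 nm excitation.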

[3] = molecular target: Glucocorticoid receptor (Homo sapiens) (UniProt P04150); experiment: GR-GFP Redistribution (AID 450;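 active means compounds whose dose series gives a full or clear partial fitted curve of increased nuclear translocation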; further: potency means the concentration at half of the fitted maximal effect); conditions: U2OS GR-GFP nuclear translocation, laser cytometry, 2 h
[4] = test system: Zika virus NS2B-NS3 protease; experiment: Primary screen GU AMC qHTS for Zika virus inhibitors (AID 1347154);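 further: 0% = no-inhibitor control and -100% = no-enzyme control; nearly all actives have a fitted effect of over 70% in size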
Method in brief: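 Unlinked Zika NS2B hydrophilic domain–NS3 protease complex at 25 nM in 10 mM Tris-HCl pH 8.0, 0.01% Tween 20, with an AMC peptide substrate. Fluorescence change (340/450 nm) over 15 min at room temperature, normalized to controls, fitted to 4-parameter Hill.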

[5] = Primary qHTS for small molecule stabilizers of the endoplasmic reticulum resident proteome: Secreted ER Calcium Modulated Protein (SERCaMP) assay (AID 1508630); further: on the % scale 0 is the no-effect control and ±100 the full control effect
Method in brief: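 GLuc-SERCaMP-expressing SH-SY5Y cells, pretreated 16 h with compound, are challenged with thapsigargin to empty ER calcium stores; after 4 h, coelenterazine is added directly to the medium and luminescence is imaged.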

[6] = molecular target: Cytochrome P450 1A2 (Homo sapiens) (UniProt P05177); experiment: p450-cyp1a2 (AID 410; calls by dose curve; further: potency means the concentration at half of the fitted maximal effect;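 on activity change, negative = inhibition: -100% = full effect of reference inhibitor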)
Method in brief: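 Human CYP1A2 (20nM) demethylated Luciferin-ME at its Km (100uM) in 100mM KPO4. After 10 min compound preincubation, NADPH regeneration ran the reaction 60 min at room temperature. Luciferin was read by luminescence, normalized to 57 uM furafylline.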

[7] = NFAT Signaling Pathway (AID 444; active means well fitted curve in either direction with a large enough effect, not every such curve was filed as active;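 further: carbachol stimulus at about its EC50 of 1 µM final; on the % scale 0 is the no-effect control and ±100 the full control effect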); conditions: Jurkat NFAT-bla M1, carbachol, beta-lactamase ratio, 5 h
Method in brief: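 Jurkat cells with NFAT-driven β-lactamase reporter and co-expressed M1 receptor, stimulated with carbachol (final 1 uM, ~EC50), compound titration, 5 h at 37 °C. CCF4 loaded 1 h at RT; 460/530 nm ratio gave %activity and AC50.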

[8] = molecular target: Glucocorticoid receptor (Homo sapiens) (UniProt P04150); experiment: GR-EFC Redistribution (AID 451; calls by dose curve; further: potency means the concentration at half of the fitted maximal effect); conditions: CHO-K1 GR-EFC translocation, beta-gal luminescence, 2 h
Method in brief: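 CHO-K1 cells expressing nuclear EA and GR-ED fragments of b-gal; compounds titrated up to 46 uM final, 2 h at 37 C. GR nuclear translocation read as complemented b-gal luminescence after 1 h RT detection.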

[9] = molecular target: Mitogen-activated protein kinase 10 (Mus musculus) (UniProt Q61831); experiment: JNK3 AlphaScreen Assay (AID 530; active means well fitted curve in either direction with a large enough effect, not every such curve was filed as active;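 further: kinase came from lysate of stimulated human HepG2 cells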; further: potency means the concentration at half of the fitted maximal effect)
Method in brief: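 qHTS format: compounds tested as titrations against IL-1beta/TNF-alpha-activated HepG2 lysate JNK3 with biotin-GST-cJun substrate and 10 uM ATP at room temperature. Loss of anti-phospho-cJun AlphaScreen signal indicates inhibition.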

[10] = molecular target: 3',5'-cyclic-AMP phosphodiesterase 4B (Homo sapiens) (UniProt Q07343); experiment: qHTS Assay for Inhibitors of PDE-IV (AID 607; active means well fitted activation curve with a large enough effect in the main read-out, with a control signal flat, not every such curve was filed as active; further: % of control where 0% means no effect)
Method in brief: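 The readout is membrane depolarisation from a cAMP-sensing CNG channel, detected with a potential dye at ex 535/em 590. Cells were HEK293-derived (endogenous PDE-IV) at 1000 cells/well, titrated up to 22.9 uM final.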

[11] = molecular target: Cytochrome P450 2C19 (Homo sapiens) (UniProt P33261); experiment: qHTS Assay for Inhibitors and Substrates of Cytochrome P450 2C19 (AID 899); further: nearly all actives have a fitted effect of over 60% in size; further: potency means the concentration at half of the fitted maximal effect
Method in brief: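 Luminescent read-out of luciferin formed from Luciferin-H EGE (10uM, equal to KM). Enzyme 5nM in 50mM KPO4; compound added, 10 min at 37C, then NADPH regenerating system for 60 min at 37C. Full inhibition defined by 57uM ketoconazole.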

[12] = molecular target: Guanine nucleotide-binding protein G(i) subunit alpha-1 (Homo sapiens) (UniProt P63096); experiment: qHTS Assay for Inhibitors of RGS12 GoLoco Motif Activity (Green Fluorophore) (AID 879);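 further: 0% = labeled peptide with Gαi1 and full inhibition = labeled peptide alone without protein; negative values mean loss of peptide binding seen as reduced polarization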
Method in brief: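 Fluorescence polarization assay: 50 nM Gαi1 with 10 nM FITC-labeled RGS12 GoLoco peptide in 10 mM Tris pH 7.5, 150 mM NaCl, 0.1 mM GDP, 0.05% NP40, 10 min at room temperature with compound.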

[13] = molecular target: Pyruvate kinase (Leishmania mexicana) (UniProt Q27686); experiment: qHTS Validation Assay for Inhibitors of Leishmania Mexicana Pyruvate Kinase (AID 945);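 further: 0% = DMSO only neutral control wells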
Method in brief: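 Read-out: luminescence from PKLight stop/detection reagent, data normalized to DMSO. Reaction: 0.2 nM E451W LmPYK, 0.5 mM PEP, 0.1 mM ADP, pH 7.2, 1 h room temperature.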

[14] = molecular target: Pyruvate kinase PKM (Homo sapiens) (UniProt P14618); experiment: qHTS Assay for Activators of Human Muscle Pyruvate Kinase (AID 954; active means well fitted curve in the direction sought with a large enough effect, not every such curve was filed as active;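 further: 0% = uninhibited enzyme and -100% = no enzyme or full thiadiazolimine inhibition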)
Method in brief: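 Reaction: 0.1 nM purified PKM2 with 0.5 mM phosphoenolpyruvate and 0.1 mM ADP, room temperature, 1 h. Readout: luciferase-based ATP luminescence after stop reagent. Activators judged against a 0.3 nM enzyme column.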

[15] = molecular target: Alpha-galactosidase A (Homo sapiens) (UniProt P06280); experiment: Counterscreen for Glucocerebrosidase Inhibitors: qHTS Assay for Human alpha-Galactosidase at pH 4.5 (AID 992); further: 0% is about no effect
Method in brief: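 Concentration-response curves (0.7 nM to 77 uM final) were modeled with the Hill equation to give AC50. Reactions: 2 nM enzyme, 80 uM fluorogenic alpha-galactoside, pH 4.5 citric acid buffer, 20 min, room temperature.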

[16] = molecular target: alpha-glucosidase (Oryza sativa, rice) (UniProt Q653V4); experiment: Counterscreen for Glucocerebrosidase Inhibitors: qHTS Assay for Rice alpha-Glucosidase at pH 5.0 (AID 997);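 further: 0% = full activity with enzyme and -100% = basal without enzyme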
Method in brief: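 Rice alpha-glucosidase (4 nM final) with 400 uM 4-methylumbelliferyl-alpha-D-glucopyranoside in citrate buffer pH 5.0, 20 min at room temperature, stopped at pH 10; fluorescence 365/440 nm, compounds 0.7 nM–77 uM, AC50 from Hill fits.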

[17] = molecular target: DNA dC->dU-editing enzyme APOBEC-3G (Homo sapiens) (UniProt Q9HC16); experiment: qHTS for inhibitors of Vif-A3G interactions: Validation (AID 588379); further: 0% is about no effect
Method in brief: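 HeLa cells stably expressing Vif and A3G-eYFP, 700 cells/well, incubated overnight at 37 deg C, then exposed to compound overnight at 37 deg C. Inhibition of Vif-mediated degradation read as increased yellow fluorescence (Ex 488/Em 500-530) by laser-scanning cytometry.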

[18] = molecular target: Ubiquitin carboxyl-terminal hydrolase 1 (Homo sapiens) (UniProt O94782); experiment: Inhibitors of USP1/UAF1: Pilot qHTS (AID 504865);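 further: rhodamine fluorescence freed from ubiquitin-rhodamine substrate followed over time; top concentration of the series differs between compounds; on the % scale 0 is the no-effect control and ±100 the full control effect; nearly all actives have a fitted effect of over 35% in size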
Method in brief: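 Deubiquitinase activity followed as kinetic rhodamine fluorescence release from 150 nM Ub-Rho. 1 nM USP1/UAF1 with compound, after 15 min room-temperature preincubation, in HEPES pH 7.8 buffer containing TCEP, EDTA, BSA and Tween-20.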

[19] = molecular target: Cytochrome P450 3A4 (Homo sapiens) (UniProt P08684); experiment: qHTS Assay for Activators of Cytochrome P450 3A4 (AID 885); further: nearly all actives have a fitted effect of over 65% in size
Method in brief: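 Steps: enzyme/substrate mix dispensed; compound added, 10 min RT; NADPH regeneration solution added, 60 min RT; luciferin detection buffer stops reaction; 20 min later luminescence measured.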

3',5'-cyclic-AMP phosphodiesterase 4B (Homo sapiens), sequence (Q07343 whole entry, looked up): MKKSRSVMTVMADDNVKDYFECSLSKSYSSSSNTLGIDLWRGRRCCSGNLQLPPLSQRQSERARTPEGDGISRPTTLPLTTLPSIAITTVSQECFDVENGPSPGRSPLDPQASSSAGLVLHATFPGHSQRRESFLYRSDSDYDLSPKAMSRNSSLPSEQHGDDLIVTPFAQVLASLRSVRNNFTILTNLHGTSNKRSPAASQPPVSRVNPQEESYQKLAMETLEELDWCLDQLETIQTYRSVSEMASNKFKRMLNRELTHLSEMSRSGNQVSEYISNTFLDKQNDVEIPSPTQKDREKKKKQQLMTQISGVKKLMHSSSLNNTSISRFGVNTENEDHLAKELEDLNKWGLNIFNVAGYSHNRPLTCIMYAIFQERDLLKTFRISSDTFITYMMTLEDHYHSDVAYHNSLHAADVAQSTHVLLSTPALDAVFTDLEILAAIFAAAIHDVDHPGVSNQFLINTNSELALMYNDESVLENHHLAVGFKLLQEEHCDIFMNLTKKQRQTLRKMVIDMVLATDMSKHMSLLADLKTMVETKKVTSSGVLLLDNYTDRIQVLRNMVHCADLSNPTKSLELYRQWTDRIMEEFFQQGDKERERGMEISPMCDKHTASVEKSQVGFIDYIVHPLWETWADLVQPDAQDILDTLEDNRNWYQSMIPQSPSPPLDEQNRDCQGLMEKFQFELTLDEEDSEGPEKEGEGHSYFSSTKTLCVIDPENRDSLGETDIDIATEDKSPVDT
DNA dC->dU-editing enzyme APOBEC-3G (Homo sapiens), sequence (Q9HC16 whole entry, looked up): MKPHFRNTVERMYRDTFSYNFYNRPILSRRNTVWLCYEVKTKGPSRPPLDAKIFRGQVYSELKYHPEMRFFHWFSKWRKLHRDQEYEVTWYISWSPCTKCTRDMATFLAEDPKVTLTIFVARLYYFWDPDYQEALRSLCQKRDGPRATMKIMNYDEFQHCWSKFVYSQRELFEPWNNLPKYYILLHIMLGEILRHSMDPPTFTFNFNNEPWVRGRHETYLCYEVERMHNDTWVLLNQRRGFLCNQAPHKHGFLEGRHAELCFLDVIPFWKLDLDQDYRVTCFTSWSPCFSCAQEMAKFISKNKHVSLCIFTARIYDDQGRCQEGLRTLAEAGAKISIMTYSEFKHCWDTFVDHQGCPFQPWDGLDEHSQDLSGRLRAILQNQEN
Glucocorticoid receptor (Homo sapiens), sequence (P04150 whole entry, looked up, the tested form may be a part): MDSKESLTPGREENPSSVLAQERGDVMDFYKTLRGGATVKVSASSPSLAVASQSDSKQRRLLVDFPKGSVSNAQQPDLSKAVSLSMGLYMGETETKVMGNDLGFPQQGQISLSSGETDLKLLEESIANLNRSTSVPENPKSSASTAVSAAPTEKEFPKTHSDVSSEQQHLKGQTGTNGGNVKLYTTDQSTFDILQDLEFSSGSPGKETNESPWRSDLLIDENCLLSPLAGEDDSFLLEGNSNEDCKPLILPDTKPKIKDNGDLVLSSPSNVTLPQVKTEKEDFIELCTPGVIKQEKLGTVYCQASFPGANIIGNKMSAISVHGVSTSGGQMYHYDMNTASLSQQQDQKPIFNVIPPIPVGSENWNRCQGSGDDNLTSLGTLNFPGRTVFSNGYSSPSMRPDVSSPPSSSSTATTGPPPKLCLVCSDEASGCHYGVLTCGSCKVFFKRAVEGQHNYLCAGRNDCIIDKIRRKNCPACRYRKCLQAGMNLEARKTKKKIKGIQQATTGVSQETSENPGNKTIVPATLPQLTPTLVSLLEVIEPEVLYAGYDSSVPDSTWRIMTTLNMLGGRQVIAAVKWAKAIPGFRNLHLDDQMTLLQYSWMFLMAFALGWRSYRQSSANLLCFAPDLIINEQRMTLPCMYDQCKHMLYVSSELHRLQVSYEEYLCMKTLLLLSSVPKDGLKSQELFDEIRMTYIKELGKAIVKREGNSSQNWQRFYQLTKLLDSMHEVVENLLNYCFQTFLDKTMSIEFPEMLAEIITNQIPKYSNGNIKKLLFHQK
Cytochrome P450 1A2 (Homo sapiens), sequence (P05177 whole entry, looked up): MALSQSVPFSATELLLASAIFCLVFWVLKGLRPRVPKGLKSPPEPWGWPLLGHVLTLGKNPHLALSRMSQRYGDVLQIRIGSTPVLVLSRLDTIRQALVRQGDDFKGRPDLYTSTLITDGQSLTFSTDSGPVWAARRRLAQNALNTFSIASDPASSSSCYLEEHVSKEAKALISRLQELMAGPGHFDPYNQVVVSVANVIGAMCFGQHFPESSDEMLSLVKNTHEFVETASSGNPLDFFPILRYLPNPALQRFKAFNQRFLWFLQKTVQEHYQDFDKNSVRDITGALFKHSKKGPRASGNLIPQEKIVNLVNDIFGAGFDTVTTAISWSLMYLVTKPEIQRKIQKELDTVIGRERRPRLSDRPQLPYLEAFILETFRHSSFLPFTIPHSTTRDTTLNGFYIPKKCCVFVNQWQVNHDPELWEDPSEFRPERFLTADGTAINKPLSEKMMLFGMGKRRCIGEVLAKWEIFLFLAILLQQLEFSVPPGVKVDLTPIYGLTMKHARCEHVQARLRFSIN
Ubiquitin carboxyl-terminal hydrolase 1 (Homo sapiens), sequence (O94782 whole entry, looked up): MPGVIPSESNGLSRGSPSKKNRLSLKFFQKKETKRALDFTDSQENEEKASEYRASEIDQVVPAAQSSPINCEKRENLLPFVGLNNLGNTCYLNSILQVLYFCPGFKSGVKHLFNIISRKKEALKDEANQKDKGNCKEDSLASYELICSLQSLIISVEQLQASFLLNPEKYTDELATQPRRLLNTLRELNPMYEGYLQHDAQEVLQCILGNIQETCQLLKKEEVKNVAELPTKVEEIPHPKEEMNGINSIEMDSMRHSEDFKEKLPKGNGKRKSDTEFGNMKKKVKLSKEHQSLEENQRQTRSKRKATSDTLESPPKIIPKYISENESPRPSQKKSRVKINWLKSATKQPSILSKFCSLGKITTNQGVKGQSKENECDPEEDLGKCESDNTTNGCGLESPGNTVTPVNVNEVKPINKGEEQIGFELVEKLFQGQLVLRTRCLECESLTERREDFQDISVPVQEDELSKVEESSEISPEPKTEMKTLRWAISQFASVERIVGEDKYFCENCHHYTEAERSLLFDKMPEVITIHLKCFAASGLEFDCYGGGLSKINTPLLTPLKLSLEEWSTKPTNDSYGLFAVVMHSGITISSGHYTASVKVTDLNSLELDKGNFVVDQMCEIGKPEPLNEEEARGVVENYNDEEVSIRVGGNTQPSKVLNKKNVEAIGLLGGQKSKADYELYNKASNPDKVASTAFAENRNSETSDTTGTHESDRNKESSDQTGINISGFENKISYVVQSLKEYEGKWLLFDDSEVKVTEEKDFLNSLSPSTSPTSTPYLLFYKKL
Cytochrome P450 2C19 (Homo sapiens), sequence (P33261 whole entry, looked up): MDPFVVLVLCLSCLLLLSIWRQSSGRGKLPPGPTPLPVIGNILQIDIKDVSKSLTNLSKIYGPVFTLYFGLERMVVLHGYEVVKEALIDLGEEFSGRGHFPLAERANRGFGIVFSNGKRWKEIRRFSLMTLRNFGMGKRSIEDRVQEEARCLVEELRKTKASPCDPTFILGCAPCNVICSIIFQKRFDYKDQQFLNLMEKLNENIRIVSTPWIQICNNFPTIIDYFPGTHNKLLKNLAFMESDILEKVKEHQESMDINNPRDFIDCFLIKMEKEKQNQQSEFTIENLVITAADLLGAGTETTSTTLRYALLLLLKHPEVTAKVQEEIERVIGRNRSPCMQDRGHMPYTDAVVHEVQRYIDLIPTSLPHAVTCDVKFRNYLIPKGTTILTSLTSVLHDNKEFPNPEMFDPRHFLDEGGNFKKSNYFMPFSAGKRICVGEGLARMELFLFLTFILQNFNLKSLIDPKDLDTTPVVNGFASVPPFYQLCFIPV
Pyruvate kinase (Leishmania mexicana), sequence (Q27686 2-499 E452W): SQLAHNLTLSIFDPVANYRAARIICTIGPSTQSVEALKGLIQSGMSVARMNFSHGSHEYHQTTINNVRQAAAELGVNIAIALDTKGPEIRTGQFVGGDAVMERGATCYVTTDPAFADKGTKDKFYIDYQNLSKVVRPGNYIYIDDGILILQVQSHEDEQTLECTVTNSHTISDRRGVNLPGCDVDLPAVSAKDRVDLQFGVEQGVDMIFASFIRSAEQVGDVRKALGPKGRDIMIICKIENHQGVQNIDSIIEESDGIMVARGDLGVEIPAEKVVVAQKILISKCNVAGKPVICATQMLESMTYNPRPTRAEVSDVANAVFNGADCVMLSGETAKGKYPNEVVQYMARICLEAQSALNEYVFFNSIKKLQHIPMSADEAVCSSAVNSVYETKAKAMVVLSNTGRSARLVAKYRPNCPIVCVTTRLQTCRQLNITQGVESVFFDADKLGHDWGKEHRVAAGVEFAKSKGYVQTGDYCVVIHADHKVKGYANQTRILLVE
Guanine nucleotide-binding protein G(i) subunit alpha-1 (Homo sapiens), sequence (P63096 whole entry, looked up): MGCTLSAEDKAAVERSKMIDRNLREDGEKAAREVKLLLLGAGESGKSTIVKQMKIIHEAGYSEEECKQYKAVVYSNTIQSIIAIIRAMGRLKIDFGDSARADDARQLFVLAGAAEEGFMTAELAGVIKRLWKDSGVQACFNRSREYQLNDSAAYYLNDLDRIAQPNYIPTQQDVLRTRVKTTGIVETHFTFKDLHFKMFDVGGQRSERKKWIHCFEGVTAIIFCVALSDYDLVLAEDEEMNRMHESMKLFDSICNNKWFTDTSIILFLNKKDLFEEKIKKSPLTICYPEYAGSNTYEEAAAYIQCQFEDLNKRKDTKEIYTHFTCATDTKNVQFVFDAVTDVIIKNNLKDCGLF
Alpha-galactosidase A (Homo sapiens), sequence (P06280 whole entry, looked up): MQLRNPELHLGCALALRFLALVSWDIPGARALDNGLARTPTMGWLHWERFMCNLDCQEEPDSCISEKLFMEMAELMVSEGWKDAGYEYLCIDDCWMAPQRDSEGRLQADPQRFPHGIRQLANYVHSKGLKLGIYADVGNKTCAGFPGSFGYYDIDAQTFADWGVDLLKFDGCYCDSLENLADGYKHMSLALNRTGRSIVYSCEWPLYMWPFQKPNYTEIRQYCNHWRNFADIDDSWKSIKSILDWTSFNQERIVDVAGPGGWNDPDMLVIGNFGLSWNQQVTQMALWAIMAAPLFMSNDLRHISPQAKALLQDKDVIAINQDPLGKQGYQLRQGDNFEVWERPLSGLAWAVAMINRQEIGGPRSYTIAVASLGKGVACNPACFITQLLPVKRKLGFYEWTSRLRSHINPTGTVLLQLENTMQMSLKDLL

CCCCC[C@H](O)/C=C/C1=C(CCCCCCC(=O)O)C(=O)CC1
inactive: activity change, negative = inhibition ([1]; at 17.2 µM (top of the series)) -2.06% | activity, negative = inhibition ([2]; at 17.2 µM (top of the series)) 0.776% | Potency [3] > 20.6 µM | activity change, negative = inhibition [4] 14% [at 6.83 µM] | activity change, negative = inhibition [5] -5.34% [at 3.88 µM]

C[C@@H](C[C@H](N)C(=O)O)C(=O)O
inactive: activity change, negative = inhibition ([1]; at 7.69 µM (top of the series)) -5.85% | activity change, negative = inhibition [6] -18.7% [at 11.4 µM] | activity change, negative = inhibition ([7]; at 7.69 µM (top of the series)) 21.8% | activity, negative = inhibition ([2]; at 7.69 µM (top of the series)) 15.7% | Potency [3] > 46 µM | Potency [8] > 9.22 µM | activity change, negative = inhibition [9] -4.43% [at 11.4 µM] | Potency [10] | activity, negative = inhibition [11] 46.1% [at 11.4 µM] | Potency [4] | Potency [5]

C=CCN1CCc2cc(O)c(O)cc2[C@H](c2ccccc2)C1
inactive: activity change, negative = inhibition ([1]; at 38 µM (top of the series)) -3.34% | Potency [6] | activity change, negative = inhibition ([7]; at 38 µM (top of the series)) -18.1% | activity, negative = inhibition ([2]; at 38 µM (top of the series)) -21% | Potency [3] > 46 µM | Potency [8] > 46 µM | Potency [9] | Potency [10] | outcome [12] | Potency [13] | outcome [14] | outcome [15] | outcome [16] | Potency [17] | Potency [4] | Potency [5]

CSCC[C@H](C=O)NC(=O)[C@H](CC(C)C)NC(=O)[C@H](CC(C)C)NC(C)=O (Ac-Leu-Leu-[dM]-aldehyde)
inactive: Potency [6] | Potency [3] > 46 µM | Potency [8] > 46 µM | Potency [9] | Potency [10] | Potency [18] | Potency [17] | Potency [4] | Potency [5]

CCCCC#Cc1nc(NC)c2ncn([C@@H]3O[C@@H](CO)[C@H](O)[C@H]3O)c2n1
active: Potency [6] 31.6 µM
inactive: Potency [3] > 46 µM | Potency [8] > 46 µM | Potency [9] | Potency [10] | Potency [18] | Potency [17] | Potency [4] | Potency [5]

CO[C@@]12C[C@@H](COC(=O)c3cncc(Br)c3)CN(C)[C@H]1Cc1cn(C)c3cccc2c13
active: Potency [6] 5.01 µM and 15.8 µM and 39.8 µM | Potency [11] 6.31 µM
inactive and 3.16 µM (active): Potency [9]
inactive: activity change, negative = inhibition ([1]; at 17.2 µM (top of the series)) -12% | activity, negative = inhibition ([2]; at 17.2 µM (top of the series)) -10.5% | Potency [3] > 20.6 µM and > 46 µM | Potency [8] > 20.6 µM and > 46 µM | Potency [19] | Potency [17] | Potency [4] | Potency [5]
